Bioassay records (PubChem)
A selection: hits, their analogues and other compounds. The true share with any hit is near 18%.
GCN5L2 inh: qHTS Assay for Inhibitors of GCN5L2; GCN5L2 HAT assay, ThioGlo1 CoA-SH fluorescence; Potency, µM (highest dose often 58.9 µM), for inactives: top-dose activity change, negative = inhibition, usual class: inhibitors; Histone acetyltransferase KAT2A (Homo sapiens), Q92830; 390,000 tested, 0.21% active
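GCN5L2 (20nM final) in 50mM HEPES, 0.1mM EDTA pH 7.5, 0.01% Tween-20 was preincubated 15 min at room temperature with compound, then given ThioGlo1 (50uM), H3(1-25) peptide (75uM) and acetyl-CoA (70uM); CoA-thiol fluorescence (Ex340/Em540) was read at 0 and 20 min.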
TDP1 block: qHTS Assay for Inhibitors of Tyrosyl-DNA Phosphodiesterase (TDP1). Potency, µM (series often up to 130 µM), for inactives: at the top dose activity change, negative = inhibition, most hits filed as inhibitors. 350,000 tested, 0.28% active. recombinant TDP1, AlphaScreen DNA substrate cleavage. Tyrosyl-DNA phosphodiesterase 1 (Homo sapiens), Q9NUW8; further: nearly all actives have a fitted effect of over 40% in size
Target sequence (Q9NUW8 whole entry, looked up): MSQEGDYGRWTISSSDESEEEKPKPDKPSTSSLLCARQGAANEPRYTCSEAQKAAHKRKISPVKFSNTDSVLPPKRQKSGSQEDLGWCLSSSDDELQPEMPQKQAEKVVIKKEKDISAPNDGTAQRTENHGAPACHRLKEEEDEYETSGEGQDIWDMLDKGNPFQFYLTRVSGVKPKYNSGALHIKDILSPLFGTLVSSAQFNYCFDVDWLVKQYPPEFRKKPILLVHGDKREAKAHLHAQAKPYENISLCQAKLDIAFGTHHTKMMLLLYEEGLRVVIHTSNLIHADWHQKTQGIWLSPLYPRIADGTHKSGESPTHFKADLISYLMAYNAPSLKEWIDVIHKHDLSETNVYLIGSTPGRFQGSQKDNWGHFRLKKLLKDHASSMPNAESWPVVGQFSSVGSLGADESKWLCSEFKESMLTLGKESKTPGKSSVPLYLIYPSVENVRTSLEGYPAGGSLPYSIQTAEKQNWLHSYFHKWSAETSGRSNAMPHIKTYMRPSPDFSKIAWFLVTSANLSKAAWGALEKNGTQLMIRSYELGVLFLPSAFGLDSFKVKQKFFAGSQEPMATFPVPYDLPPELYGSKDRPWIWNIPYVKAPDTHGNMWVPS
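AlphaScreen read-out: signal falls as enzyme removes the 3' tyrosine-FITC from a 5'-biotinylated DNA oligo (15 nM, 5 min, RT). Enzyme was E. coli-made recombinant Tdp1 at 1 nM, exposed to compound for 15 min beforehand; beads 10 ug/ml, 10 min.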
DT40 TDP1 CPT: qHTS for Inhibitors of human tyrosyl-DNA phosphodiesterase 1 (TDP1): qHTS in cells in presence of CPT | chicken DT40 Tdp1-/-;hTDP1 cells + 20 nM CPT, ATP luminescence, 48 h | Potency, µM (titrated, usually from 46.2 µM), without a hit: at the top dose activity change, negative = growth inhibition, hits mostly inhibitors | 420,000 tested, 12% active | AID 686979, 2013; further: nearly all actives have a fitted effect of over 55% in size
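Chicken DT40 Tdp1-/- cells stably complemented with human TDP1 were seeded at 400 cells/well in medium containing 20 nM camptothecin, exposed to pin-transferred compounds, and grown at 37 °C for at least 48 hr. Viability was read as ATP luminescence.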
TDP1 cell noCPT: qHTS for Inhibitors of human tyrosyl-DNA phosphodiesterase 1 (TDP1): qHTS in cells in absence of CPT; DT40 Tdp1-/- hTDP1 cells, no CPT, ATP luminescence, 48 h; Potency, µM (highest dose often 46.2 µM), inactives show top-dose activity change, negative = growth inhibition, usual class: inhibitors; 420,000 tested, 15% active; further: nearly all actives have a fitted effect of over 55% in size
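DT40 Tdp1-/-;hTDP1 cells, no CPT (DMSO vehicle only), 400 cells/well; compounds pin-transferred; ≥48 hr, 37 °C; CellTiter-Glo 30 min RT dark, luminescence read.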
VDR inhibitor: Inhibitors of the vitamin D receptor (VDR): qHTS; Vitamin D3 receptor (Homo sapiens), P11473; VDR-SRC2-3 peptide fluorescence polarization, 2 h; Potency, µM, for inactives: max response, negative = inhibition, most hits filed as inhibitors; 400,000 tested, 0.93% active; AID 504847, 2011
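The screen uses fluorescence polarization to detect compounds that interfere with recruitment of the SRC2-3 coactivator peptide to VDR; plates are read after 2 h at room temperature.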
PLK1 PBD inh: qHTS for Inhibitors of PLK1-PDB (polo-like kinase 1 - polo-box domain): Primary Screen; Serine/threonine-protein kinase PLK1 (Homo sapiens), P53350; Plk1 PBD binding of FITC phosphopeptide, fluorescence polarization; Potency, µM, for inactives: max response, negative = inhibition, hits mostly inhibitors; 360,000 tested, 2.8% active; AID 720504, 2013; further: series mostly up to about 57 µM; nearly all actives have a fitted effect of over 65% in size
Numbers without * were called inactive; ? = inconclusive; · = not tested or not shown; [ ] = dose if it differs, or a comment. The call rests on the fitted dose curve; in most records, active means well fitted curve in the direction sought with a large enough effect; inconclusive means small, poorly fitted or top-dose-only effect, or another doubt; inactive means no such curve, though single readings can be large; an effect the other way counts as inactive or inconclusive. On the % scale 0 is the no-effect control and ±100 the full control effect; potency means the concentration at half of the fitted maximal effect.

SMILES	GCN5L2 inh	TDP1 block	DT40 TDP1 CPT	TDP1 cell noCPT	VDR inhibitor	PLK1 PBD inh
CCOc1ccc(-n2cc(-c3ccccc3)c3c(NCCc4ccccc4)ncnc32)cc1	-5%	3%	?	23µM*	-1%	·
COc1ccccc1NC(=O)c1ccc2ccccc2c1	·	-11%	·	·	·	·
C[C@@H](NC(=O)c1nc[nH]c1C(=O)NCCCCCNC(=O)OC(C)(C)C)c1ccccc1	-3%	0%	26µM*	?	-10%	-1%
COc1ccc(Nc2oc(-c3ccc(COc4ccccc4C)o3)nc2C#N)cc1	-5%	6%	?	?	20%	·
O=C(CC1C(=O)NCCN1CC1CCCCC1)NCc1cc(F)ccc1F (centres undefined)	-3%	3%	23µM*	?	?	3.8µM*
COc1ccc2c(C)c(CCC(=O)NCc3cccc(Cl)c3)c(=O)oc2c1	-6%	4%	?	?	2%	·
Nc1ncnc2c1ncn2[C@@H]1O[C@@H](CO)[C@H](O)[C@H]1O	6%[21.4 µM]	8%[21 µM]	·	·	15%	·
CCCN1CCCc2cc(CN(CCCN3CCOCC3)C(=O)Nc3ccc(OCC)cc3)ccc21	-11%	0%	26µM*	?	12%	-5%
CCOc1cc(NC(=O)c2ccco2)c(OCC)cc1NC(=O)CCc1ccccc1OC	2%	8%	9.2µM*	7.3µM*	7%	-5%
COc1ccc(-c2n(Cc3ccccc3)c3ccccc3[n+]2Cc2ccccc2)cc1	0%	5%	0.46µM*	0.26µM*	6%	-6%
CCCNc1nc(Nc2ccc(C)cc2)nc(N2CCCC2)n1	-14%	4%	23µM*	21µM*	1%	4%
O=C(c1c(F)cccc1F)N1CCN(c2ccccc2F)CC1	2%	4%	-21%	-17%	-18%	-12%
CN1C[C@@H]2[C@@H]3C(=O)N(Cc4ccccc4)C(=O)[C@@H]3[C@](Cc3ccccc3)(C1=O)N2C(=O)c1ccc(Br)cc1	·	·	-7%	?	-14%	1%
C#CC[N+](C)(C)C(C#Cc1ccccc1)CC=C (centres undefined)	-1%	2%	12µM*	18µM*	-4%	-12%
COC(=O)c1nnn(-c2nc(N3CCOCC3)nc(N3CCOCC3)n2)c1C	5%	2%	?	?	8%	-15%
CCSc1ccccc1C(=O)Nc1ccc([N+](=O)[O-])cc1OC	-4%	1%	?	21µM*	-13%	-15%
Cc1occc1C(=O)N1CCCC(N2CCN(c3cccc(C(F)(F)F)c3)CC2)C1 (centres undefined)	-13%	6%	21µM*	13µM*	18%	-2%
CC1=C(C(=O)N2CCCCCC2)CC(CC(=O)NC2CCCC2)C(=O)N1CCC1=CCCCC1 (centres undefined)	·	·	?	-24%	·	-6%
O=C(c1cnccn1)N1CCC2(CC1)CCN(C(c1ccccc1)c1ccccc1)CC2	7%	·	-4%	?	-1%	·
COc1ccc(-c2cc(C3C4C=CCCC4(C)C(=O)N3Cc3ccccc3)ccc2F)cc1OC (centres undefined)	·	11%	·	·	-16%	·
CCCCC(c1nnnn1CCOC)N1CCN(C(=O)c2ccco2)CC1 (centres undefined)	-2%	1%	18µM*	-17%	-7%	?
S=c1[nH]nc(-c2cccc(Cl)c2)n1/N=C/c1ccc(-c2ccccc2Br)o1	-27%	8%	?	?	-4%	-7%
CC(=O)N1c2ccc(S(=O)(=O)NCCC(=O)N3CCCC(C)C3)cc2CC1C (centres undefined)	-7%	2%	18µM*	?	?	24µM*
Cc1[nH]n2c(=O)c3c(nc2c1-c1ccc(F)cc1)CCCC3	0%	-5%	16µM*	?	-11%	-19%
CC1CCN(CC(=O)Nc2ccc(S(=O)(=O)N3CCCCC3)cc2)CC1	-11%	3%	?	-25%	-13%	-14%
SMILES	GCN5L2 inh	TDP1 block	DT40 TDP1 CPT	TDP1 cell noCPT	VDR inhibitor	PLK1 PBD inh
COc1ccc(C(=O)NNC(=O)CCn2nnc(-c3ccc(C)cc3)n2)cc1OC	0%	6%	-17%	-24%	-13%	1%
CCCSc1nc2c(c(=O)[nH]c(=O)n2C)n1Cc1ccc(C)cc1	3%	4%	-6%	-15%	14%	-9%
CCOC(=O)C1CCCN(C(=O)C2(c3ccc(Cl)cc3)CCCC2)CC1 (centres undefined)	·	·	?	?	·	-9%
Fc1cccc(CNc2ncnc3ccc(-c4cccnc4)cc23)c1	-3%	·	·	·	·	·
O=C(Nc1nnc(-c2ccco2)o1)c1ccc(S(=O)(=O)N2CCCCC2)cc1	·	·	21µM*	13µM*	·	6%
O=S(=O)(NCCc1csc(-c2ccc(C(F)(F)F)cc2)n1)c1ccc2c(c1)OCCO2	-14%	3%	18µM*	15µM*	11%	3%
CCNC(=S)N/N=C/c1ccccc1[N+](=O)[O-]	-8%	9%	23µM*	?	-21%	-11%
Oc1ccc(Nc2ccc3ccccc3c2)cc1	·	·	18µM*	23µM*	?	?
COc1ccc(S(=O)(=O)N2CCOCC2)cc1NC(=O)Cc1ccc2c(c1)OCCO2	1%	2%	-13%	?	-10%	-10%
O=C(/C=C/c1ccc(S(=O)(=O)N2CCOCC2)cc1)N1CCN(c2ccc(F)cc2)CC1	-5%	0%	7.3µM*	3.7µM*	7%	-12%
CCc1ccc(-c2nc(CN3CCCC(C(=O)N4CCN(c5cc(Cl)ccc5C)CC4)C3)c(C)o2)cc1 (centres undefined)	-9%	8%	6.5µM*	3.3µM*	-12%	·
COc1cc(C(=O)NC2CCN(C)CC2)ccc1Nc1ncc2c(n1)N(CCc1ccccc1)CCC(=O)N2C	·	·	23µM*	15µM*	0%	-27%
CN(C)C(=O)c1cccc(-c2cnc3c(NC=O)cc(-c4cc(F)c(F)c(F)c4)cn23)c1	·	·	?	?	·	-20%
